Data reported in PubChem BioAssay (NCI).
This is part of a sample that, as a whole, favours compounds with a hit. Of some 83,000 tested, about 20% had one in any assay.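 Results are percent growth after 48 hours of single-concentration exposure. 100 means growth as in untreated cells, lower positive values show inhibition; negative values down to -100 show cell death.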 A number with no mark means an inactive call. The source made the active and inactive calls. Rule for the calls: active = growth percent below 10; inactive = the rest.

Columns and labels:
Experiment in all cases: NCI-60 one-dose screen, 48 h (100 = growth as untreated, 0 = no growth, -100 = all killed)
Settings in all cases: 10 µM unless noted
[1] = test system: HCT-15 colon
[2] = test system: HT29 colon
[3] = test system: SNB-75 CNS
[4] = test system: SNB-19 CNS
[5] = test system: U251 CNS
[6] = test system: PC-3 prostate
[7] = test system: SK-MEL-5 melanoma
[8] = test system: LOX IMVI melanoma
[9] = test system: SK-MEL-28 melanoma
[10] = test system: SK-MEL-2 melanoma
[11] = test system: EKVX NSCLC
[12] = test system: SN12C renal
[13] = test system: UO-31 renal
[14] = test system: TK-10 renal
[15] = test system: ACHN renal
[16] = test system: CAKI-1 renal
[17] = test system: CCRF-CEM leukemia
[18] = test system: MOLT-4 leukemia
[19] = test system: A498 renal
[20] = test system: UACC-62 melanoma

SMILES	growth [1]	growth [2]	growth [3]	growth [4]	growth [5]	growth [6]	growth [7]	growth [8]	growth [9]	growth [10]	growth [11]	growth [12]	growth [13]	growth [14]	growth [15]	growth [16]	growth [17]	growth [18]	growth [19]	growth [20] [%]
CN(C)c1ccc(Nc2c3ccccc3nc3cc(NC(=O)CCN4CCCC4)ccc23)cc1	-18.4% (active)	1.99% (active)	-0.0133% (active)	-7.13% (active)	-48.6% (active)	-25.4% (active)	0.523% (active)	-74.8% (active)	-34.7% (active)	24%	9.96% (active)	-7.36% (active)	-53.1% (active)	-12.7% (active)	1.64% (active)	-47.6% (active)	-15% (active)	-8.89% (active)	–	–
O=C1/C=C/[C@@H](O)[C@@H]2C[C@@H](O)C[C@H]2/C=C/CCC[C@H](CCc2cccc3ccccc23)O1	7.46% (active)	3.87% (active)	33%	30.1%	23.8%	20.6%	-95.9% (active)	-55.9% (active)	2.17% (active)	-9.52% (active)	13.3%	5.88% (active)	4.61% (active)	-0.338% (active)	6.35% (active)	-17.9% (active)	7.69% (active)	-36.2% (active)	-35.6% (active)	–
COc1cc(/C=N/O)nc(-c2ccccn2)c1	26.7%	32.6%	43%	23.1%	21.3%	49.5%	-22.1% (active)	3.54% (active)	18.2%	25.6%	23.4%	15.5%	3.15% (active)	35.3%	9.42% (active)	18.4%	9.2% (active)	12%	–	–
O=C(Nc1cccc(C2=NCCN2)c1)c1ccc(-c2ccc(C(=O)Nc3cccc(C4=NCCN4)c3)cc2)cc1	82.6%	84.5%	82%	87%	86.3%	97.7%	36.9%	97.9%	–	105%	95.8%	61.7%	99.1%	138%	98.4%	107%	89.1%	80.9%	–	68.1
